Hits are enriched below; roughly 14% of the tested compounds scored in any of these assays.
MARV entry inh – Marburg virus entry inhibition; Marburg virus pseudotyped entry inhibition, cell reporter; Potency, µM (highest dose often 37.8 µM), hits mostly inhibitors; 1.8% of 300,000 active; calls by dose curve; tested in HEK293 cells
Lassa entry inh – blocks Lassa virus binding to or entry into cells. Lassa virus pseudotype entry inhibition, cell reporter. Potency, µM (doses to about 37.9 µM), most hits filed as inhibitors. 1.2% of 300,000 active. AID 540256; calls by dose curve; tested in HEK293 cells; note: nearly all actives have a fitted effect of over 50% in size
HCV inh – HCV inhibition; Potency, µM (highest dose often 41.8 µM), most hits filed as inhibitors; Huh7.5.1 HCVcc-Cre infection, luciferase reporter, 44 h; 3.4% of 340,000 active; AID 651820
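A cell-based infection assay in which seeded cells (1,000 per well) receive test compound after 4 h, are inoculated with HCVcc-Cre at approximately 0.5 moi, and are incubated 44 h before luminescence detection.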
Pf growth 96h – P. falciparum growth inhibition at 96 hours | 6.9% of 320,000 active | AID 504834 | P. falciparum luciferase reporter growth, 96 h | Potency, µM (doses to about 28.7 µM), actives largely listed as inhibitors
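Luminescence readout: decreased luciferase signal marks inhibited growth of reporter-expressing P. falciparum in infected red cells (2% hematocrit, 0.05% parasitemia final), exposed to compound two generations (96 h, 37 C, 5% CO2).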
Pf growth 48h – P. falciparum growth inhibition at 48 hours (one generation); 5.9% of 310,000 active; Potency, µM (highest dose often 28.7 µM), usual class: inhibitors; AID 504832; P. falciparum luciferase growth in erythrocytes, 48 h
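Parasite viability was followed by luminescence of a genomically integrated firefly luciferase. Cultures held 0.1% parasitemia at 2% hematocrit (final), incubated under 5% CO2 at 37 C.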
HCMV inh – blocks human cytomegalovirus replication | HFF cells, HCMV-luciferase reporter, 72 h; active compounds read low | activity change, negative = inhibition, % at 57.5 µM | 4.5% of 410,000 active; in the data active = activity change below about -60%; inconclusive = no clear call, values can overlap the other calls; inactive = above about -39%
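Two compound doses tested in HFFs infected with HCMV-luciferase, MOI 1 PFU/cell, 72 h at 37C. Lysate luminescence read with OneGlo; data normalized against buffer-only and 10uM Salinomycin inhibitor controls.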
Of the large screens only hits and unclear results are named; the others gave an inactive call. Unless noted, calls come from the whole dose curve; as a rule, active = well fitted inhibition curve with a large enough effect; inconclusive = small, poorly fitted or top-dose-only effect, or another doubt; inactive = no such curve, though single readings can be large or run the other way.

O=C(Nc1ccccc1N1CCN(C(=O)c2ccc(Cl)cc2)CC1)c1cccc([N+](=O)[O-])c1	MARV entry inh inconclusive, HCV inh inconclusive, HCMV inh -87.9
CCc1ccccc1NC(=O)Cn1c(=O)n(-c2ccc(C)cc2)c(=O)c2c1c1cc(C)ccc1n2C	none (no result: MARV entry inh, HCV inh, Pf growth 96h, Pf growth 48h)
COc1ccc(C2=NCCn3nc4ccccc4c32)cc1	none (no result: MARV entry inh, Lassa entry inh)
Cc1ccccc1N=CC1=C(O)c2ccccc2C1=O	MARV entry inh 8.9µM, Lassa entry inh 10µM
Cc1ccc(S(=O)(=O)CC(=O)Nc2nc3c(C)cccc3s2)cc1	none (no result: MARV entry inh, HCV inh, Pf growth 96h, Pf growth 48h)
CNC(=S)N1CCN(C(c2ccccc2)c2ccccc2)CC1	none
COc1ccccc1NS(=O)(=O)c1cc(C(=O)NCC(c2ccc(F)cc2)N2CCOCC2)ccc1C (stereo not drawn)	Pf growth 96h inconclusive, Pf growth 48h 11.7µM
CCOC(=O)C1CCN(C(=O)CCS(=O)(=O)c2ccc3c(c2)CC(C)N3C(=O)CC)CC1 (stereo not drawn)	Pf growth 96h inconclusive
CC1CCN(CCCNC(=O)c2ccc3c(=O)n(CCc4ccccc4)c(=O)[nH]c3c2)CC1	MARV entry inh inconclusive, HCV inh 8.9µM, Pf growth 96h inconclusive (no result: Pf growth 48h)
Cc1noc(C)c1C(=O)Nc1ccc(-c2nnc3n2CCCCC3)cc1	MARV entry inh inconclusive
C/C(=N/NC(=O)c1ccoc1C)c1cccc(NC(=O)C(F)(F)F)c1	MARV entry inh inconclusive, Lassa entry inh inconclusive
COC(=O)C1CC2=C(CCCC2=O)N(Cc2ccccc2)C1=O (stereo not drawn)	none (no result: MARV entry inh, Lassa entry inh, Pf growth 96h, Pf growth 48h)
COc1ccc(/C=C/C(=O)NCC(c2ccc(F)cc2)N2CCOCC2)cc1OC (stereo not drawn)	Pf growth 96h inconclusive, Pf growth 48h 8.28µM (no result: MARV entry inh, Lassa entry inh)
CCN1CCN(c2ccc(NC(=O)c3ccc(Cl)c(S(=O)(=O)N4CCCC4)c3)cc2)CC1	MARV entry inh inconclusive, Lassa entry inh inconclusive, HCV inh 18µM, Pf growth 96h inconclusive, Pf growth 48h 10µM
O=C(C1CCCCC1)N1CCC2CC1c1cc(Cl)ccc12 (stereo not drawn)	none (no result: MARV entry inh, Lassa entry inh, Pf growth 96h, Pf growth 48h)
Cc1ccc(NC(=O)C2CCCN2S(=O)(=O)c2cccc3nsnc23)c(Br)c1 (stereo not drawn)	none (no result: HCV inh, Pf growth 96h, Pf growth 48h)
O=C(CS(=O)CC(=O)N(c1ccccc1)C(C(=O)NC1CCCCC1)c1ccco1)Nc1ccc(F)cc1 (stereo not drawn)	Pf growth 96h 7.4µM, Pf growth 48h inconclusive, HCMV inh inconclusive
O=C(NC(=S)N1CCN(c2ccc(F)cc2)CC1)C12CC3CC(CC(C3)C1)C2	Pf growth 96h inconclusive, Pf growth 48h inconclusive
CCOC(=O)c1c(C)[nH]c2cc(Br)c(OC)cc12	HCV inh 5.6µM, Pf growth 48h inconclusive
O=C(/C=C/c1ccco1)Nc1ccc(Cl)c(S(=O)(=O)N2CCOCC2)c1	HCV inh 10µM, Pf growth 48h inconclusive, HCMV inh -69.4 (no result: MARV entry inh, Lassa entry inh)
Cc1ccc(CN2[C@@H](CC3CCCCC3)COCCS2(=O)=O)cc1	Pf growth 96h inconclusive, HCMV inh -70 (no result: MARV entry inh, Lassa entry inh)
COc1cc2c(cc1OC)C(COc1ccc(F)cc1)N(C(=O)c1ccco1)CC2 (stereo not drawn)	MARV entry inh inconclusive, Pf growth 96h inconclusive, Pf growth 48h 11.7µM
CCCCNCCCOc1ccc(C)cc1Br	Pf growth 96h 2.3µM, Pf growth 48h inconclusive (no result: MARV entry inh, Lassa entry inh)
O=S(=O)(Nc1ccc(N2CCCCC2)cc1)c1ccccc1F	Pf growth 96h inconclusive, Pf growth 48h inconclusive
Cc1cccc(CNS(=O)(=O)c2ccc(-c3coc(C)n3)cc2)c1	none (no result: MARV entry inh, HCV inh, Pf growth 96h, Pf growth 48h)
CC(=O)Nc1ccc(NC(=O)C(Cc2ccccc2)NC(=O)C2CCC(C)CC2)cc1 (stereo not drawn)	Pf growth 96h 0.33µM
CC1CCCCN1CCCNC(=O)c1ccc2c(=O)n(CCc3ccccc3)c(=O)[nH]c2c1 (stereo not drawn)	MARV entry inh inconclusive, Lassa entry inh inconclusive, HCV inh 4µM (no result: Pf growth 48h)
COc1ccc(-c2ocnc2C(=O)N2CCN(C(c3ccccc3)c3ccccc3)CC2)cc1	MARV entry inh inconclusive, Lassa entry inh inconclusive, HCV inh inconclusive, Pf growth 48h 8.28µM
CCOC(=O)CSc1nnc(Cc2ccc(OC)cc2)n1-c1ccccc1	HCMV inh -108.7 (no result: Pf growth 96h)
